Source: PubChem BioAssay (several laboratories)
PP5 inh: blocks human protein phosphatase 5 activity; P53041; purified PP5c, OMFP substrate fluorescence; inhibition, % at 6.7 µM; 320,000 tested, 0.18% active; AID 1987;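 active = inhibition above the campaign's mean inhibition across all tested compounds plus 3 SD, cut at about 9.5% in these data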;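 note: 0% = DMSO only and 100% = 100 µM cantharidin control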
Calb FLC: affects C. albicans growth with fluconazole | growth inhibition, % (test concentration not listed) | AID 1979 | C. albicans CaCi-2 (fluconazole-resistant clinical isolate) + fluconazole, Alamar Blue growth, 48 h | 300,000 tested, 0.57% active;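 active = growth inhibition above about 58% in most replicates, limit read from the data, passing the limit was not always enough; inconclusive = exactly half the replicates above a set limit; inactive = most replicates below a set limit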;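 note: all wells also contain fluconazole at 8 µg/ml as a sub-toxic cotreatment; 0% = median of DMSO wells and 100% = median of geldanamycin control wells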
PP1 counter: blocks human PP1-alpha phosphatase, a PP5 counter-screen. P62136. purified PP1alpha, OMFP fluorescence. inhibition, % at 6.7 µM. 320,000 tested, 0.9% active. AID 2235;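 active = inhibition above the mean inhibition of all tested compounds plus 3 SD, computed separately for each screening campaign, cut at about 15% in these data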
Target sequence (P62136 whole entry, looked up): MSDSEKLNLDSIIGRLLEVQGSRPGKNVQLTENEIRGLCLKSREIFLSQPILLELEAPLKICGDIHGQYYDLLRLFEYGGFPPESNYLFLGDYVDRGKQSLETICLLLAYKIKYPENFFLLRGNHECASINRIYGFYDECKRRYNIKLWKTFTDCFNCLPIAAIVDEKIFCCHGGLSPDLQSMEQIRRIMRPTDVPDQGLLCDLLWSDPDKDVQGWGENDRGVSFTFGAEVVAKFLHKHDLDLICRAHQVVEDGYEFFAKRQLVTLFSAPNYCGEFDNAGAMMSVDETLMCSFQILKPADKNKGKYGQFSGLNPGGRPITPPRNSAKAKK
Mdm2-MdmX inh: disrupts the human Mdm2-MdmX interaction; O15151+Q00987; inhibition, % at 8 µM; 330,000 tested, 3% active; SaOS-2 split-luciferase Mdm2/MdmX complementation, luminescence; AID 485346;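 active = inhibition of at least 50% at 8 µM in the primary screen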
Beta cell apopt: beta cell apoptosis inhibition | INS-1E cytokine-induced death, ATP luminescence, 48 h; percent of positive-control rescue, neutral wells zero | protection from apoptosis, % (test concentration not listed) | 300,000 tested, 0.8% active | AID 435005;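 active = Every replicate reaches about 75%, or at least half do and their mean reaches it too, limit read from the data; inconclusive = At least half of replicates reach the limit but their mean does not; inactive = Under half of replicates reach the limit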;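 note: 0% = cytokine-treated negative control wells and 100% = positive control rescue; higher means more ATP so stronger rescue from cytokine killing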
CSC inhib: blocks cancer stem cells; cancer stem cell-like cells viability, luminescence; inhibition, % at 7.5 µM; 300,000 tested, 1.1% active; AID 2717; in the data active = inhibition above about 75%; inconclusive = no clear call, values can overlap the other calls; tested in HMLE shEcad cells
Mdm2 MdmX conf: human Mdm2/MdmX binding inhibition, confirmed; inhibition, % at 8 µM; shares compounds with Mdm2-MdmX inh; 10,000 tested, 55% active; AID 489028; luminescent assay; in the data active = inhibition above about 40%
Full FLuc ctr: full-length luciferase inhibition in Mdm2/MdmX counter-screen | 6,200 tested, 77% active | inhibition, % at 8 µM | AID 504607 | shares compounds with Mdm2-MdmX inh | SaOS-2 full-length luciferase counterscreen, luminescence;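 active = mean inhibition at 8 µM reaching about 37%, which flags the compound as non-specific, limit read from the data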;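 note: p53-null SaOS-2 cells with luciferase driven by a doxycycline-inducible promoter; compound on cells about two nights before reading with doxycycline added after day one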
* hit, by the source's call; u = inconclusive; x = no result shown. Sampled rows, rich in hits. Any-hit rate of the full collection: about 4.9%.

SMILES	PP5 inh	Calb FLC	PP1 counter	Mdm2-MdmX inh	Beta cell apopt	CSC inhib	Mdm2 MdmX conf	Full FLuc ctr
O=C(CSc1nnc2c3ccccc3c3ccccc3c2n1)Nc1ccccc1F	0.5	-4.4	-7.8	75.7*	-4.9	13.9	-3.2	x
COCCNC(=O)c1cccc(Nc2nc(-c3ccccc3)c3cc(Cl)ccc3n2)c1	2.8	10.7	-0.3	46.5	3.4	41.7	x	x
CC(=O)CCC(=O)N1CCCC(N2CCN(c3cccc(Cl)c3)CC2)C1 (stereo not drawn)	0.7	-4.6	3.7	5.7	x	5.5	x	x
Cc1ccc(NC(=O)CCC(=O)OCC(=O)c2ccc(Oc3ccc([N+](=O)[O-])cc3)cc2)c(C)c1	-0.4	3.0	3.4	15.7	-1.3	-3.1	x	x
CCOc1ccc(N=Nc2ccc(O)c3ncccc23)cc1	x	83.4*	x	68.0*	54.7	103.0*	80.8*	23.3
O=c1c2ccccc2nnn1CSc1nnc2sc3ccccc3n12	-0.8	-11.5	-3.3	52.6*	2.0	-4.7	54.4*	113.2*
C=Cn1ccnc1CC(O)c1ccc(OC)cc1 (stereo not drawn)	-0.8	-4.0	-3.2	-0.3	-7.6	-0.2	x	x
CCN(CC(=O)NCc1cccs1)C(=O)c1ccc(S(=O)(=O)Nc2cccc(C)c2C)cc1	-0.9	2.2	-4.2	6.5	-1.7	-6.0	x	x
CCc1nnc(NC(=O)C2CCN(S(=O)(=O)c3ccc(C)cc3)CC2)s1	-1.8	-2.0	5.0	53.4*	-7.4	1.1	-2.1	x
CN1CCN(C(=O)c2ccc3c(c2)NC(=O)/C(=C/c2ccccc2)S3)CC1	0.0	-3.4	0.1	-5.1	2.8	23.2	x	x
CCC(=O)Nc1nonc1-c1nc2ccccc2n1Cc1cccc2ccccc12	1.5	-0.5	13.1	64.0*	14.9	70.1	69.8*	109.3*
COc1ccc(CCNC(=O)c2cccc(S(=O)(=O)NC(C)c3ccccc3)c2)cc1 (stereo not drawn)	4.1	x	0.3	-16.2	-3.1	x	x	x
Cc1nnc(NC(=O)c2nc(S(=O)(=O)Cc3ccccc3C)ncc2Cl)s1	-1.5	-2.1	-1.1	94.7*	-37.7	84.5*	71.0*	51.8*
Cc1ccc(C(=O)NCC(=O)OCCOc2ccccc2Cl)cc1	1.8	-15.0	1.0	-2.6	x	4.9	x	x
COc1cc2c(cc1CN1CCN(C(=O)c3cc(OC)c(OC)c(OC)c3)CC1)OCO2	2.4	-1.3	-1.1	24.3	-7.6	-2.4	x	x
Cc1ccc(NC(=S)N(C)C(c2ccccc2)c2ccccc2)cc1C	4.2	1.6	4.0	59.0*	3.5	27.8	24.8	x
O=C(O)c1cn(-c2ccc(F)cc2)c(=O)c2ccccc12	-0.6	5.5	0.6	-30.3	-9.0	-6.0	x	x
COc1ccc(OC)c(-c2nn(-c3ccccc3)cc2C(=O)NCC(c2cccs2)N2CCOCC2)c1 (stereo not drawn)	2.9	21.9	-7.2	15.0	5.2	-11.6	x	x
S=C1NC2=C(CCC/C2=C\c2ccccc2)C(c2ccccc2)N1 (stereo not drawn)	-0.4	-38.4	-16.1	18.8	-1.3	14.8	x	x
CCOc1cc(/C=C\[N+](=O)[O-])ccc1OCC(=O)Nc1ccccc1C	-1.3	-9.8	-0.5	96.3*	80.0*	75.5*	100.1*	50.6*
CCOC(=O)c1ccc(NC(=O)Nc2ccon2)cc1	-0.7	19.9	-1.2	52.8*	22.7	77.8*	42.8*	115.1*
Cc1ccc(-n2c(C)cc(C3N=C(N)Nc4nc5ccccc5n43)c2C)c(C)c1 (stereo not drawn)	0.8	-50.2	12.3	71.6*	13.6	12.7	28.5	x
COc1ccccc1Nc1c2c(nc3ccc(N)cc13)CCCC2	4.9	36.2	0.2	27.4	20.1	14.7	x	x
Cc1ccc(N2C(=O)C(Cc3ccc(O)cc3)NC2=S)cc1C (stereo not drawn)	-0.8	0.8	-0.5	-6.1	2.7	3.6	x	x
O=C(O)c1cc(NN=C2c3ccccc3-c3ccccc32)ccc1Cl	-0.2	-4.0	5.7	-5.6	-6.6	41.3	x	x
SMILES	PP5 inh	Calb FLC	PP1 counter	Mdm2-MdmX inh	Beta cell apopt	CSC inhib	Mdm2 MdmX conf	Full FLuc ctr
O=C(CN1c2ccccc2Sc2ccccc21)N/N=C/c1ccc(Cl)cc1	3.3	-8.4	1.8	70.5*	10.6	61.7	1.1	x
O=S(=O)(CCSc1ccc(C(F)(F)F)cn1)c1ccc(Cl)cc1	2.5	-9.3	2.3	-10.1	-1.2	2.1	x	x
COc1cccc(/C=C2\SC(=S)N(CCCC(=O)N3CCCCC3CCO)C2=O)c1 (stereo not drawn)	1.6	2.1	2.5	77.8*	-38.4	22.6	61.5*	21.2
CCOC(=O)Cn1c2ccc(OC)cc2c2nc3ccccc3nc21	2.6	-3.6	-1.9	70.4*	x	6.7	25.4	x
CCN(CC)CCCNC(=O)c1ccc2c(Cl)c3c(nc2c1)CCCC3	3.4	u	-2.9	84.1*	3.2	49.8	49.4*	30.8
O=c1[nH]c(N/N=C/c2cc3c(cc2[N+](=O)[O-])OCO3)nc2ccccc12	-1.1	4.8	-4.0	64.0*	-5.2	-18.6	6.0	x
COc1cccc(-c2ccc3ncnc(NCc4ccc5c(c4)OCO5)c3c2)c1	x	x	x	74.2*	-26.9	x	75.8*	53.0*
NC(=O)c1ccsc1NC(=O)c1ccc(S(=O)(=O)N2CCCc3ccccc32)cc1	3.7	1.3	2.4	59.1*	x	47.6	0.7	x
Cc1ccc(C(C)C)c(OCc2nn(CC(=O)c3ccc(OC(F)F)cc3)c3[n+]2CCCCC3)c1	1.1	89.6*	11.8	94.8*	113.5*	94.5*	86.8*	22.7
OCCCNc1cc(-c2ccnc(Nc3cccc(Cl)c3)n2)ccn1	0.6	114.1*	-0.3	100.3*	-35.7	-10.2	99.6*	50.5*
O=C1CCCC2=C1C1c3ccccc3C(=O)N1c1ccc(C(=O)c3ccccc3)cc1N2 (stereo not drawn)	1.4	21.0	3.5	55.7*	2.2	-1.8	42.2*	67.0*
CCN(CCNCC(O)COc1ccccc1C(C)C)c1cccc(C)c1 (stereo not drawn)	6.9	11.0	12.5	68.5*	29.4	99.9*	41.5*	74.7*
CCOC(=O)c1cc(-c2ccc(N3CCOCC3)cc2)nn1-c1ccccc1	-1.8	17.0	9.4	1.5	-1.5	-0.9	x	x
O=C(Nc1ccc(Cl)cc1Cl)c1ccc(-c2ccccc2)cc1	-0.6	6.7	-3.7	-20.1	-1.7	-6.0	x	x
O=C(CCl)NCCCCCCCCCNC(=O)CCl	1.5	19.3	1.6	63.5*	9.7	9.5	42.5*	40.3*
CN(C)CCCNC(=O)C[C@H]1C[C@H](C(=O)N2CCCCC2)[C@@]2(C)c3[nH]c4cc(-c5ccco5)ccc4c3CCN2C1=O	x	x	x	40.8	x	x	x	x
CCN(c1ccc(OCC(=O)OCC(=O)Nc2ccc(F)c(F)c2F)cc1)S(=O)(=O)c1ccccc1	2.1	x	-3.0	x	-2.4	10.4	x	x
